Values joined by “and” are separate entries in the source; they are usually repeats but may differ in a detail not shown here. Identical values can stand only once. In all, about 5,500 compounds went through this assay and about 2,000 (36%) were called active. Not shown: some 18% with an inconclusive outcome. Rule as the data show it: active = normalized growth mostly below about 0.91 (no sharp cut-off); inconclusive = no clear call, values can overlap the other calls; inactive = mostly above about 0.92. The list shows a part of the results.
Experiment: chemical genetic growth profiling, strain panel (AID 1159580);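 also: tested at 20 µM; growth read once vehicle control cultures reached saturation at 30 °C; 1 = growth at the plate median or of vehicle wells; lower values mean less growth of the strain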
Conditions: S. cerevisiae deletion strains, growth OD

Measured: normalized growth

CO[C@@H]1[C@@H](OC(N)=O)[C@@H](O)[C@H](Oc2ccc3c(O)c(NC(=O)c4ccc(O)c(CC=C(C)C)c4)c(=O)oc3c2C)OC1(C)C
inactive: locus YAL013W, strain DEP1, stronger effect = lower value 1.02 | locus YAL021C, strain ccr4, stronger effect = lower value 1.03 | locus YAL026C, strain drs2, stronger effect = lower value 1.02 | locus YAL030W, strain snc1, stronger effect = lower value 1.03 | locus YBL061C, strain skt5, stronger effect = lower value 1.02 | locus YBR009C, strain hhf1, stronger effect = lower value 1.02 | locus YBR021W, strain FUR4, stronger effect = lower value 1.04 | locus YBR023C, strain chs3, stronger effect = lower value 1.04 | locus YBR171W, strain sec66, stronger effect = lower value 1.06 | locus YBR229C, strain ROT2, stronger effect = lower value 1.01 | locus YBR231C, strain swc5, stronger effect = lower value 1.04 | locus YBR279W, strain paf1, stronger effect = lower value 1.05 | locus YCL011C, strain gbp2, stronger effect = lower value 1.03 | locus YCL016C, strain dcc1, stronger effect = lower value 1.04 | locus YCL029C, strain bik1, stronger effect = lower value 0.995 | locus YCL061C, strain MRC1, stronger effect = lower value 1.03 | locus YCL069W, strain vba3, stronger effect = lower value 1.03 | locus YCR088W, strain abp1, stronger effect = lower value 1.04 | locus YDL005C, strain med2, stronger effect = lower value 1.04 | locus YDL035C, strain GPR1, stronger effect = lower value 1.01 | locus YDL040C, strain nat1, stronger effect = lower value 1.03 | locus YDL074C, strain BRE1, stronger effect = lower value 0.955 | locus YDL101C, strain DUN1, stronger effect = lower value 1.02 | locus YDL134C, strain PPH21, stronger effect = lower value 1.01 | locus YDL185W, strain tfp1, stronger effect = lower value 0.945 | locus YDL192W, strain arf1, stronger effect = lower value 0.988 | locus YDR001C, strain nth1, stronger effect = lower value 1.03 | locus YDR069C, strain doa4, stronger effect = lower value 1.01 | locus YDR101C, strain arx1, stronger effect = lower value 1.01 | locus YDR137W, strain rgp1, stronger effect = lower value 0.998 | locus YDR150W, strain NUM1, stronger effect = lower value 1.02 | locus YDR159W, strain sac3, stronger effect = lower value 0.98 | locus YDR162C, strain NBP2, stronger effect = lower value 0.968 | locus YDR195W, strain ref2 1.04 | locus YDR297W, strain sur2, stronger effect = lower value 1.03 | locus YDR318W, strain mcm21, stronger effect = lower value 0.991 | locus YDR334W, strain swr1, stronger effect = lower value 1.03 | locus YDR335W, strain msn5, stronger effect = lower value 1.06 | locus YDR388W, stronger effect = lower value 0.991 | locus YDR392W, strain spt3, stronger effect = lower value 0.999 | locus YDR502C, strain sam2, stronger effect = lower value 0.999 | locus YEL003W, strain gim4, stronger effect = lower value 0.999 | locus YEL037C, strain rad23, stronger effect = lower value 1.04 | locus YEL061C, strain CIN8 (second series), stronger effect = lower value 1.02 | locus YEL061C, strain CIN8, stronger effect = lower value 0.992 | locus YER015W, strain faa2, stronger effect = lower value 1.04 | locus YER016W, strain bim1, stronger effect = lower value 1.03 | locus YER110C, stronger effect = lower value 0.985 | locus YER111C, strain swi4, stronger effect = lower value 1.03 | locus YER155C, strain BEM2 (second series), stronger effect = lower value 1.06 | locus YER155C, strain BEM2, stronger effect = lower value 1.04 | locus YER167W, strain BCK2, stronger effect = lower value 1.02 | locus YFR010W, strain ubp6, stronger effect = lower value 1.02 | locus YGL078C, strain dbp3, stronger effect = lower value 0.954 | locus YGL086W, strain mad1, stronger effect = lower value 1.02 | locus YGL167C, strain pmr1, stronger effect = lower value 1.02 | locus YGL173C, strain kem1, stronger effect = lower value 1.05 | locus YGL227W, strain vid30, stronger effect = lower value 1.03 | locus YGL240W, strain doc1, stronger effect = lower value 1.01 | locus YGL248W, strain PDE1, stronger effect = lower value 1.02 | locus YGL253W, strain hxk2, stronger effect = lower value 1 | locus YGR078C, strain PAC10, stronger effect = lower value 1.01 | locus YGR135W, strain pre9, stronger effect = lower value 0.993 | locus YGR229C, strain SMI1, stronger effect = lower value 1.01 | locus YGR252W, strain gcn5, stronger effect = lower value 1.16 | locus YHR013C, strain ard1, stronger effect = lower value 1.05 | locus YHR027C, strain rpn1, stronger effect = lower value 1.04 | locus YHR030C, strain SLT2, stronger effect = lower value 1.02 and 0.882 | locus YHR079C, strain IRE1 (second series), stronger effect = lower value 0.986 | locus YHR079C, strain IRE1, stronger effect = lower value 0.87 | locus YHR094C, strain hxt1, stronger effect = lower value 0.995 | locus YHR129C, strain ARP1, stronger effect = lower value 1 | locus YHR142W, strain chs7, stronger effect = lower value 1.01 | locus YHR200W, strain rpn10, stronger effect = lower value 0.989 | locus YIL066C, strain RNR3, stronger effect = lower value 1.01 | locus YIL073C, strain SPO22, stronger effect = lower value 0.71 | locus YIL125W, strain kgd1, stronger effect = lower value 0.964 | locus YIR030C, strain dcg1, stronger effect = lower value 0.992 | locus YJL092W, strain hpr5, stronger effect = lower value 1.03 | locus YJL095W, strain BCK1 (second series), stronger effect = lower value 1.04 | locus YJL095W, strain BCK1, stronger effect = lower value 1.04 and 0.919 | locus YJL115W, strain asf1, stronger effect = lower value 1.04 | locus YJL129C, strain trk1, stronger effect = lower value 0.971 | locus YJL134W, strain LCB3, stronger effect = lower value 1.01 | locus YJL154C, strain vps35, stronger effect = lower value 1.04 | locus YJL164C, strain tpk1, stronger effect = lower value 1.02 | locus YJL166W, strain qcr8, stronger effect = lower value 1.04 | locus YJL168C, strain set2, stronger effect = lower value 0.988 | locus YJL187C, strain SWE1 (second series), stronger effect = lower value 1.01 | locus YJL187C, strain SWE1, stronger effect = lower value 1.03

Reference: PubChem BioAssay AID1159580 (chemical genetic matrix, 2015)
